Methyltransferases – Primary Screen for Target Class Profiling of Small Molecule Inhibitors of Methyltransferases | purified enzyme, MTase-Glo SAH luminescence; stronger effect = lower value | calls only at 40 µM | hit rate 3.9% among 25,000 | AID 1745853, 2022; call rule not given here
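Each enzyme was reacted with SAM and its substrate, with compounds tested once at 40 uM; SAH formed was read by MTase-Glo luminescence.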
An asterisk follows results filed as active; i = inactive; + = active, no number; ! = not confirmed by another sample. Many of the other results were omitted from the sample, so hits are more common in it than they were. % is scaled to controls: 0 for no effect and ±100 for the full control effect.

SMILES	Methyltransferases
C=C1C(=O)OC2CC(COC(=O)C(C)C)=C(C(C)CCCOC(C)=O)[C@@H](OC(C)=O)C12 (some centres not stated)	i
CCCN1C(=O)c2c(C(=O)NCCC(C)C)ncn2CC1(C)C(=O)NCc1ccc(F)cc1 (configuration not stated)	i
CC(NC(=O)c1cc2n(n1)CC(C)(C(=O)NC1CCCC1)N(C)C2=O)c1ccc2c(c1)OCCO2 (configuration not stated)	i
CC1CCC(NC(=O)C2(C)Cn3c(ccc3-c3ccccc3)C(=O)N2CCC2=CCCCC2)CC1 (configuration not stated)	i
COc1cc(C(=O)N2CCC(N3CCN(C)CC3)CC2)ccc1Nc1ncc2c(n1)N(C)c1ccccc1C(=O)N2C	i
CCOc1cccc(C2c3cccn3-c3sc4c(c3CN2C(=O)Nc2ccc3c(c2)OCCO3)CCCC4)c1 (configuration not stated)	i
COc1ccc(CCN2C(=O)c3cc4ccccc4n3CC2(C)C(=O)NCCC(C)C)cc1OC (configuration not stated)	i
CNc1nc(Nc2ccc(C(=O)N3CCOCC3)cc2OC)ncc1Cl	i
COc1ccc(NC(=O)c2ccc3c(c2)N(C(=O)c2ccc(OC)cc2)CC3)cc1	i
CCCn1c(=O)c2cc(F)ccc2n2c(SCC(=O)Nc3cccc(C)c3)nnc12	i
Cc1nnc(-c2cc(-c3ccccc3Oc3ccccc3)ccn2)n1C	i
CC(=O)O[C@@H]1[C@@H](CO)O[C@@](CO)(O[C@H]2O[C@H](COC(=O)/C=C/c3ccccc3)[C@@H](O)[C@H](O)[C@H]2O)[C@H]1O	i
CCOC(=O)c1cc2n(n1)CC(C)(C(=O)NCCCOC)N(c1ccc(Cl)cc1)C2=O (configuration not stated)	i
COc1ccc(CN2C(=O)c3cc4sccc4n3CC2(C)C(=O)NC2CCC(C)CC2)cc1OC (configuration not stated)	+
CC(C)n1nc(Cc2cccc3ccccc23)c2c(N)ncnc21	+
COc1ccc(/C=C/c2nc(NCCCN(C)C)c3ccccc3n2)cc1	+
COc1cccc(CNC(=O)c2cc3n(n2)CC(C)(C(=O)NCCC(C)C)N(C)C3=O)c1OC (configuration not stated)	i
N#Cc1cnc2c(Cl)cc(NCc3cn(CCN4CCCCCC4)nn3)cc2c1Nc1ccc(F)c(Cl)c1	+
CC(C)CCn1c(=O)c2ccc(C(=O)NC(C)C)cc2n2c(=O)n(CC(=O)NC(C)C)nc12	i
CC1=CC(=O)CC(C)(C)[C@@]1(O)CC[C@@H](C)O[C@@H]1O[C@H](CO)[C@@H](O)[C@H](O)[C@H]1O	i
COc1cccc(OCCCN)c1-c1cc(Nc2cnc(C#N)cn2)n[nH]1	i
COc1ccccc1CNC(=O)C1c2c(n(C)c3ccccc23)SCC(=O)N1c1ccc(Cl)cc1 (configuration not stated)	i
COc1ccc(Sc2ccc(NC(=O)c3ccccc3Cl)cc2C#N)cc1	i
O=C(c1ccc(C2CCCNC2)cc1)N1CCCN(c2ccc(F)cc2)CC1 (configuration not stated)	i
CCCn1c(=O)c2ccc(C(=O)NC(C)C)cc2n2c(SCC(=O)Nc3cc(C)cc(C)c3)nnc12	i
SMILES	Methyltransferases
CCCn1c(=O)c2ccc(C(=O)NC3CCCCC3)cc2n2c(=O)n(CC(=O)c3ccccc3)nc12	i
COC(=O)C1=COC(OC2OC(CO)C(O)C(O)C2O)C2C1CC(OC(=O)C(O)CC(=O)O)C2C (configuration not stated)	+
COC(=O)c1ncn2c1C(=O)N(Cc1ccccc1C)C(C)(C(=O)NCc1ccccc1)C2 (configuration not stated)	i
COc1cc2c(cc1-c1c(C)noc1C)ncc1[nH]c(=O)n(C(C)c3ccccn3)c12 (configuration not stated)	+!
CN(Cc1nccs1)c1ncnc2ccc(-c3ccc4c(c3)OCO4)cc12	+
O=C1NC(Cc2c[nH]c3ccccc23)C(=O)NC1Cc1c[nH]c2ccccc12 (configuration not stated)	i
CCOc1ccc(CNC(=O)C(CC)n2ccc3cc(S(=O)(=O)N4CCCCC4)ccc32)cc1 (configuration not stated)	i
CC(=O)/C=C/C1(O)C(C)=CC(=O)CC1(C)C (configuration not stated)	i
Cc1cccc(C2c3cccn3-c3sc4c(c3CN2C(=O)Nc2ccccc2)CCCC4)c1 (configuration not stated)	i
CC(NC(=O)CCc1nnc2n(Cc3ccc(Cl)cc3)c(=O)c3ccccc3n12)c1ccccc1 (configuration not stated)	i
Cc1ccc(C(=O)C(C)n2nc3n(C(C)C)c(=O)c4ccc(C(=O)NCC(C)C)cc4n3c2=O)cc1C (configuration not stated)	i
CC1(C)C2CCC1(C)C(OC(=O)C(O)(CC(=O)O)CC(=O)O)C2 (configuration not stated)	+
COC(=O)c1ncn2c1C(=O)N(Cc1ccco1)C(C)(C(=O)NC1CCCCCC1)C2 (configuration not stated)	i
CCCN1C(=O)c2cc3ccc(OC)cc3n2CC1(C)C(=O)NC1CCCCCC1 (configuration not stated)	i
Cn1cc(-c2cnn3c(N)c(Br)c(C4CCCNC4)nc23)cn1 (configuration not stated)	+
O=c1c(O)c(-c2ccc(O)c(O)c2)oc2cc(O)cc(O)c12	+!
COc1ccc(CNC(=O)C2CCN(C(=O)c3oc4cc5sc(N(C)C)nc5cc4c3C)CC2)cc1	i
COCc1nc(-c2ccc(OC3CN(C(=O)NCc4ccc(OC)cc4)C3)cc2)no1	i
CC(=O)O[C@@H]1[C@@H](OC(C)=O)[C@H](C)O[C@@H](O[C@H]2[C@@H]3C=CO[C@@H](O[C@@H]4O[C@H](CO)[C@@H](O)[C@H](O)[C@H]4O)[C@@H]3[C@@]3(CO)O[C@@H]23)[C@@H]1OC(=O)/C=C/c1ccccc1	i
C=CCn1c(=O)c2ccc(C(=O)NC(C)C)cc2n2c(=O)n(CC(=O)Nc3ccccc3C)nc12	i
Cc1ccc(CCN2C(=O)c3cc4ccccc4n3CC2(C)C(=O)NC2CCCC2)cc1 (configuration not stated)	i
Fc1ccccc1CN1CCC[C@H]1c1nc(-c2ccnc(N3CCOCC3)c2)no1	i
Cc1ccccc1-n1c(Cn2nc(-c3cccc(O)c3)c3c(N)ncnc32)nc2cccc(C)c2c1=O	+
COc1cc(C2Oc3c(O)cc(CCCO)cc3C2CO)ccc1O[C@H]1O[C@H](C)[C@@H](O)[C@H](O)[C@@H]1O (some centres not stated)	i

Screening data from PubChem.
